In PubChem BioAssay AID504408 (Broad Institute, 2011):
In all, about 300,000 compounds went through this assay and about 5,200 (1.7%) were called active. Only a selection was taken, and actives are over-represented in it overall. Values without a mark were called inactive.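 How the source made its calls: active means mean replicate activation of at least 50% with a set share of replicates each reaching 50%; inconclusive means only one of those two conditions met; inactive means mean below 50% and too few replicates reaching it.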

Assay: HSF-1 activators, primary screen, NIH3T3-HGL cells, MG132 stress, luminescence, single point (AID 504408);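 further: 0% = median of the neutral control wells and 100% = twice that signal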
Conditions: NIH3T3-HGL HSF-1 luciferase reporter, MG132, 8 h; at 9 µM; active compounds read high; 100% = twice DMSO control signal

SMILES	activation
CCc1cccc(C)c1NS(=O)(=O)c1cc(Br)cnc1N	0.695%
CCN(CC(=O)Nc1c(F)cccc1F)C(=O)c1ccc(S(=O)(=O)N2CCCCC2)cc1	-12.7%
CC(NC(=O)c1ccccc1SCC(=O)N1CCCC1)c1ccccc1 (stereo not drawn)	-5.63%
Cc1cc(NC(=O)c2ccccc2C)no1	26.1%
O=C(NCCc1ccco1)C(=O)NCCC1CCCCN1S(=O)(=O)c1ccccc1 (stereo not drawn)	3.12%
CCCCn1c(N)c(N(CC(C)C)C(=O)CN(C)S(=O)(=O)c2ccc(F)cc2)c(=O)[nH]c1=O	-2.61%
COc1ccc(C(=O)n2nc(C)c(Br)c2C)cc1OC	6.57%
CCOC(=O)c1c(C)[nH]c(C(=O)OCC(=O)N2CCCC2=O)c1C	16.4%
Cc1ccc(NC(=O)c2csc3c2CCCC3)cc1	59.9% (active)
CC(=O)c1sc(N/N=C/c2ccc(C(C)C)cc2)nc1C	59.6% (active)
COc1ccc(C(C#N)(CC(=O)O)c2cnccn2)cc1OC (stereo not drawn)	-7.73%
COc1ccc(/C(C)=N/NC(=O)CCC(=O)Nc2ccc(Cl)cc2Cl)c(OC)c1	1.67%
O=C1/C(=C\c2ccc(O)cc2)CCC1CNc1ccc(Cl)cc1 (stereo not drawn)	-5.88%
COc1ccc(C2CC(c3cccs3)=NN2c2ccc(F)cc2)cc1OC (stereo not drawn)	22.9%
O=C(NNC(=S)Nc1ccc(Br)cc1Cl)c1ccco1	59% (active)
COc1cc(/C=N\Nc2nc(-c3cccs3)c(NC(C)=O)s2)ccc1O	-1.06%
Cc1onc(-c2ccccc2Cl)c1C(=O)OCc1nnc(-c2ccccc2)o1	23.4%
Cc1cc(NC(=O)C(C)N2C(=O)c3ccccc3S2(=O)=O)no1 (stereo not drawn)	-3.5%
O=C(c1cc2ccccc2s1)N1CCN(c2ccccn2)CC1	-12%
CCCn1c(C)cc(/C=C(\C#N)C(=O)OCC(=O)N(C)c2c(N)n(Cc3ccccc3)c(=O)[nH]c2=O)c1C	-4.32%
CC1CCN(C(=S)c2ccc(-c3ccc(Cl)cc3Cl)o2)CC1	52% (active)
Cc1ccc2nc(-c3ccc(Br)cc3)cn2c1	-34.2%
COc1ccccc1NC(=O)CCCc1c[nH]c2ccccc12	-2.42%
O=C(c1ccc(F)cc1)N1CCC(C(=O)N2CCN(S(=O)(=O)c3ccccc3Br)CC2)CC1	-3.27%

SMILES	activation
Cc1cc(C)c(-c2c(O)c3ccccc3n(C)c2=O)c(C)c1	-9.47%
O=C(Nc1ccccc1)Nc1nc2ccccc2s1	61.1% (active)
Cc1cc([N+](=O)[O-])ccc1NC(=O)C1CCCO1 (stereo not drawn)	0.502%
Cc1ccccc1-n1nnc2c(=O)oc3ccccc3c21	105% (active)
COc1ccc(-n2c(-c3ccc(OC)c(OC)c3)n[nH]c2=S)cc1	3.03%
Cc1ccc2cc(C)c(N3CCN(c4ccc(F)cc4)CC3)nc2c1	5.08%
O=C(NNC(=O)c1cc2c(s1)CCCC2)c1ccccc1	5.42%
COc1ccc(NS(=O)(=O)c2ccc(C)c(C(=O)NNC(=O)c3csc(N4CCOCC4)n3)c2)cc1	4.38%
CS(=O)(=O)c1ccc(Cl)c(NC(=O)COC(=O)c2ncc(Cl)c(Cl)c2Cl)c1	2.63%
Cc1ccc2c(=O)cc(C(=O)NCCc3ccc(S(N)(=O)=O)cc3)oc2c1C	62.8% (active)
CCN(CC(=O)Nc1c(F)cccc1F)C(=O)c1ccc(Sc2nncn2C)c([N+](=O)[O-])c1	-3.26%
COc1ccc(C(=O)OCC(=O)c2ccc(Cl)s2)c(OC)c1OC	3.84%
Cc1ccccc1NC(=O)c1ccccc1NS(=O)(=O)c1cccc2cccnc12	-9.95%
Clc1ccc(COn2c(-c3ccc(Cl)cc3Cl)nc3ncccc32)cc1	-4.74%
O=C(Nc1ccccc1)c1ccc2c(c1)OCCCO2	12.7%
COc1ccccc1-n1ccnc(SCC(=O)NC2CCCCC2)c1=O	-0.123%
CCc1noc(C)c1C(=O)Nc1nc(-c2ccccc2)cs1	6.16%
O=C(NCc1ccco1)c1sc2cccc(F)c2c1Cl	27.8%
CC(/C=N/NC(=O)c1ccncc1)=C\c1ccco1	27.6%
CC(=O)c1c(C)oc2ccc(NS(=O)(=O)c3ccccc3)cc12	18.1%
Cc1cc(NC(=O)CSCc2ccccc2C)no1	56.3% (active)
Cc1ccc(S(=O)(=O)N2CCCCC2)cc1C(=O)N(C)CC(=O)Nc1cccc(F)c1	5.46%
Cc1ccc(F)c(NC(=O)CCOc2ccccc2C)c1	7.19%
C=CS(=O)c1sc(Cl)c(N2CCOCC2)c1[N+](=O)[O-] (stereo not drawn)	103% (active)
